The supplement of paper PMC13380429

System: Vero E6 infected with SARS-CoV-2
Test: inhibition of SARS-CoV-2 cytopathic effect; higher = more antiviral protection, active = above 15
Settings: 48 h

Measured: inhibition of SARS-CoV-2 cytopathic effect

Oc1cccc(-c2c3nc(c(-c4cccc(O)c4)c4ccc([nH]4)c(-c4cccc(O)c4)c4nc(c(-c5cccc(O)c5)c5ccc2[nH]5)CC4)C=C3)c1 [temoporfin]
inactive: 1 nM -0.78% | 8.33 nM 3.96% | 100 nM -0.62% | 833.33 nM -2.48% | 10000 nM -5.99%

CC1=C(/C=C/C(C)=C/C=C/C(C)=C/C(=O)Nc2ccc(O)cc2)C(C)(C)CCC1 [fenretinide]
inactive: 1 nM 2.01% | 8.33 nM 1.04% | 100 nM 0.95% | 833.33 nM -0.67% | 10000 nM 2.45%

COC(=O)[C@@H]1C[C@H](OC(C)=O)C(=O)[C@H]2[C@@]1(C)CC[C@H]1C(=O)O[C@H](c3ccoc3)C[C@]21C [salvinorin-A]
inactive: 1 nM -2.48% | 8.33 nM -1.89% | 100 nM -1.61% | 833.33 nM -0.35% | 10000 nM 0.69%

CCN(CC)CCNc1ccc(CO)c2sc3ccccc3c(=O)c12 [hycanthone]
inactive: 1 nM -3.88% | 8.33 nM -2.41% | 100 nM -0.96% | 833.33 nM -2.51% | 10000 nM 0.99%

C[C@@H]([C@H](O)c1ccc(O)cc1)N1CCC(Cc2ccccc2)CC1 (racemic) [ifenprodil]
inactive: 1 nM 2.09% | 8.33 nM -0.2% | 100 nM 0.52% | 833.33 nM 0.72% | 10000 nM -6.19%

N#Cc1c(N)nc(SCc2ncc[nH]2)c(C#N)c1-c1ccc(O)cc1
inactive: 1 nM -0.59% | 8.33 nM -2.41% | 100 nM 1.83% | 833.33 nM -3.13% | 10000 nM 0.18%

CN1C(=O)N(c2cc(Cl)cc(Cl)c2)C(=O)[C@]12CN(Cc1cc(C(=O)O)cs1)C[C@H]2c1ccc(C#N)cc1
inactive: 1 nM -1.94% | 8.33 nM 0.44% | 100 nM 1.44% | 833.33 nM 0.49% | 10000 nM -0.22%

CC(C)C[C@@H](C=O)NC(=O)[C@H](CC(C)C)NC(=O)[C@H](CC(C)C)NC(=O)OCc1ccccc1
inactive: 1 nM -0.72% | 8.33 nM 0.74% | 100 nM 9.43%
active: 833.33 nM 54% | 10000 nM 55.5%

CC(=O)Nc1cccc(Nc2ncnc(N3CCC(OCc4ccc(OC(F)(F)F)cc4)CC3)n2)c1C
inactive: 1 nM 0.94% | 8.33 nM -3.45% | 100 nM -5.16% | 833.33 nM -2.26% | 10000 nM 1.6%

CC(O)(C(=O)Nc1ccc(S(=O)(=O)c2ccccc2)cc1)C(F)(F)F (stereo not given)
inactive: 1 nM 1.63% | 8.33 nM 1.61% | 100 nM 2.14% | 833.33 nM -0.08% | 10000 nM 14.1%

CN(C)CCC(c1ccccc1)c1ccccn1 (stereo not given) [pheniramine]
inactive: 1 nM -0.78% | 8.33 nM 3.08% | 100 nM 0.29% | 833.33 nM 2.25% | 10000 nM -0.28%

N=C1N[C@H]2[C@H](CS[C@H]2CCCCC(=O)O)N1 [2-iminobiotin]
inactive: 1 nM -0.5% | 8.33 nM 1.48% | 100 nM -1.14% | 833.33 nM -2.01% | 10000 nM -2.17%

Nc1nc(OCc2ccccc2)c2nc[nH]c2n1 [O6-benzylguanine]
inactive: 1 nM 2.66% | 8.33 nM 2.87% | 100 nM -5.93% | 833.33 nM -3.87% | 10000 nM -1.55%

CN[C@@H]1[C@@H](O[C@H]2O[C@H](CO)[C@@H](N)[C@H](O)[C@H]2O)O[C@H]2C[C@@H](N)[C@@H](O[C@H]3[C@H](O)[C@@H](O)[C@H](N)C[C@@H]3N)O[C@@H]2[C@@H]1O [apramycin]
inactive: 1 nM -4.27% | 8.33 nM -2.53% | 100 nM -2.38% | 833.33 nM 0.37% | 10000 nM 0.71%

CC1=C(/C=C/C(=C/C=C/C(C)=C/C(=O)O)c2ccc(C)cc2)C(C)(C)CCC1
inactive: 1 nM 0.94% | 8.33 nM 2.92% | 100 nM 1% | 833.33 nM 1.71% | 10000 nM 6.23%

Cc1cc(C)c2c(c1)[C@@H](N(Cc1cc(C(F)(F)F)cc(C(F)(F)F)c1)c1nnn(C)n1)CCCN2C[C@H]1CC[C@H](C(=O)O)CC1 [evacetrapib]
inactive: 1 nM 2.13% | 8.33 nM -0.17% | 100 nM -3.28% | 833.33 nM -0.14% | 10000 nM 3.85%

COc1ccc2cc(OCC3(C(=O)O)CN(C(=O)c4ccc(F)cc4)C3)ccc2c1
inactive: 1 nM 2.48% | 8.33 nM 0% | 100 nM 1.35% | 833.33 nM 2.44% | 10000 nM 1.77%

CSc1ccc2c(c1)N(CCC1CCCCN1C)c1ccccc1S2 (stereo not given) [thioridazine]
inactive: 1 nM 1.41% | 8.33 nM 3.38% | 100 nM -2.55% | 833.33 nM 1.05%
active: 10000 nM 41.9%

CCOc1cc2ncc(C#N)c(Nc3ccc(OCc4cccc(F)c4)c(Cl)c3)c2cc1NC(=O)/C=C/CN(C)C
inactive: 1 nM -1.73% | 8.33 nM -3.51% | 100 nM -7.95% | 833.33 nM -12% | 10000 nM -22%

O=C1CN(/N=C/c2ccc([N+](=O)[O-])o2)C(=O)N1 [nitrofurantoin]
inactive: 1 nM -0.06% | 8.33 nM -0.32% | 100 nM 0.43% | 833.33 nM 0.55% | 10000 nM 1.5%

Oc1c(Cl)cc(Cl)c(Cl)c1Cc1c(O)c(Cl)cc(Cl)c1Cl [hexachlorophene]
inactive: 1 nM 0.56% | 8.33 nM 1.77% | 100 nM 0.2% | 833.33 nM 2.38% | 10000 nM 8.62%

CCCCC/C=C\C=C\CCCCCCCCC(=O)O [trans-10,cis-12-conjugated-linoleic-acid]
inactive: 1 nM -0.53% | 8.33 nM -2.2% | 100 nM -2.88% | 833.33 nM -2.64% | 10000 nM 7.84%

CCOc1ccccc1C(=O)O [2-ethoxybenzoic-acid]
inactive: 1 nM 2.67% | 8.33 nM 3.72% | 100 nM 4.26% | 833.33 nM 0.66% | 10000 nM -0.66%

CCCCCCCCCCCCCCCCCCCCCCCCCCCCO [1-octacosanol]
inactive: 1 nM 1.47% | 8.33 nM 3.47% | 100 nM 4.36% | 833.33 nM -0.37% | 10000 nM 1.08%

CC(=O)SCCC(=O)N1[C@H](C)CCC[C@@H]1C(=O)O [methiopril]
inactive: 1 nM -1.78% | 8.33 nM -1.6% | 100 nM 3.1% | 833.33 nM 0.4% | 10000 nM 1.04%

Nc1nc(-c2ccc(Cl)c(Cl)c2)c(-c2ccncc2)s1
inactive: 1 nM -1.24% | 8.33 nM 1.18% | 100 nM -2.7% | 833.33 nM -2.03% | 10000 nM -0.28%

CCCCCCCCCCCCOS(=O)(=O)O [dodecyl-sulfate]
inactive: 1 nM -0.285% | 8.33 nM 1.83% | 100 nM 1.98% | 833.33 nM 0.175% | 10000 nM 0.47%

CN(C)C(=O)N[C@H]1CC[C@H](CCN2CCN(c3cccc(Cl)c3Cl)CC2)CC1 [cariprazine]
inactive: 1 nM -2.57% | 8.33 nM 1.1% | 100 nM -0.14% | 833.33 nM 3.01% | 10000 nM -3.84%

C[C@]12C=CC(=O)C=C1CC[C@@H]1[C@@H]2CC[C@]2(C)OC(=O)CC[C@@H]12 [Testolactone]
inactive: 1 nM -1.05% | 8.33 nM -0.81% | 100 nM -0.43% | 833.33 nM -1.59% | 10000 nM 11.2%

COc1ccc(C(=O)NCc2cccnc2)cc1C(=O)NCc1cccnc1 [picotamide]
inactive: 1 nM -0.44% | 8.33 nM 2.62% | 100 nM 0.96% | 833.33 nM 0.22% | 10000 nM -1.62%

OC(CNCC(O)C1CCc2cc(F)ccc2O1)C1CCc2cc(F)ccc2O1 (stereo not given) [nebivolol]
inactive: 1 nM -8.56% | 8.33 nM -2.57% | 100 nM -0.54% | 833.33 nM -2.81% | 10000 nM -3.97%

C=C(C)[C@@H]1CC[C@]2(C(=O)O)CC[C@]3(C)[C@H](CC[C@@H]4[C@@]5(C)CC[C@H](OC(=O)CC(C)(C)C(=O)O)C(C)(C)[C@@H]5CC[C@]43C)[C@@H]12 [bevirimat-dimeglumine]
inactive: 1 nM -1.52% | 8.33 nM 0.9% | 100 nM 2.72% | 833.33 nM 0.6% | 10000 nM -0.27%

CC(=O)N[C@@H](Cc1ccc(O)cc1)C(=O)O [N-acetyl-tyrosine]
inactive: 1 nM -0.05% | 8.33 nM 1.2% | 100 nM 0.23% | 833.33 nM 2.56% | 10000 nM 4.82%

CN(C)CCC=C1c2ccccc2C=Cc2ccccc21 [cyclobenzaprine]
inactive: 1 nM 0.3% | 8.33 nM 6.56% | 100 nM 3.92% | 833.33 nM -1.83% | 10000 nM -6.67%

O=C(Nc1ccc(O)cc1)c1ccccc1O [N-salicoylaminophenol]
inactive: 1 nM 1.23% | 8.33 nM 2.05% | 100 nM 1.76% | 833.33 nM 2.47% | 10000 nM 4.87%

CO[C@@]1(NC(=O)C(C(=O)O)c2ccc(O)cc2)C(=O)N2C(C(=O)O)=C(CSc3nnnn3C)CO[C@@H]21 (stereo not given in full) [moxalactam]
inactive: 1 nM 1.45% | 8.33 nM -1.13% | 100 nM -0.85% | 833.33 nM -1.15% | 10000 nM 1.01%

Cc1c(O)c(=O)ccn1C [deferiprone]
inactive: 1 nM 0.05% | 8.33 nM 0.64% | 100 nM 1.45% | 833.33 nM 3.35% | 10000 nM 0.91%

COc1ccc(-c2ccc3ncc4c(c3c2)n(-c2ccc(N3CCNCC3)c(C(F)(F)F)c2)c(=O)n4C)cn1
inactive: 1 nM 0.99% | 8.33 nM 2.5% | 100 nM -0.69% | 833.33 nM -8.37% | 10000 nM -23.9%
